PubChem BioAssay AID624167 (Sanford-Burnham Center for Chemical Genomics, 2012)

Experiment: inhibition of PEG-3 promoter-driven reporter – cell-based, HeLa, luciferase, CREF/GAPDH counter-screen panel, dose response (AID 624167)
Settings: CREF/GAPDH counter-screens; run 2, dose range 1, at 100 µM (top of the series)

Compared with CCCn1nc(C(=O)Nc2nc(-c3ccccn3)cs2)c2ccccc2c1=O, O=c1c2ccccc2sc2nc(CCl)nn12 is higher in inhibition: 37.9% for the first, 99.3% for the second.

Going from O=C(N/N=C/c1cc([N+](=O)[O-])ccc1O)c1ccc(COc2ccc3c(c2)CCC3)o1 to C=CCn1c(COc2ccccc2)nnc1SC(C)C(=O)N/N=C/c1cc(Cl)ccc1O (stereo unspecified), the inhibition rises from -2.8% to 59.9%.

Compared with CS(=O)(=O)c1ccc(-c2sc3ccccc3c2C#CCCO)cc1, Cc1ccc(NC(=S)NC(=O)c2ccc(F)cc2)cc1S(=O)(=O)Nc1ccccc1Cl is lower in inhibition: 81.8% for the first, 55.6% for the second.

First: CCN(CC)S(=O)(=O)c1cccc(C(=O)N/N=C(\C)c2ccc(O)cc2O)c1
Second: COc1cc(OC)c2cc(C(=O)N/N=C/c3ccccc3O)[nH]c2c1
The inhibition of the first is lower: -50.5% for the first, 73.3% for the second.

First: CCC(=O)NC(c1ccc(C)cc1)c1ccc2cccnc2c1O (stereo unspecified)
Second: C(=N\Nc1ccc2ccccc2n1)/c1ccc2c(c1)OCCO2
The inhibition of the first is lower: 53.6% for the first, 92% for the second.

Going from C=C1CC2(OC1=O)c1ccccc1CCc1ccccc12 to CN(C)c1ccc(C=c2c3ccccc3n3c2cc(-c2ccccc2)[n+]3C)cc1, the inhibition rises from 99.7% to 100%.

Going from CC1CC(C)C(=O)C(C(CC2CC(=O)NC(=O)C2)OC(=O)CC(=O)c2ccccc2)C1 (stereo unspecified) to COC(=O)C1C=CC(OC2OC(COC(C)=O)C(OC(C)=O)C(OC(C)=O)C2OC(C)=O)n2c(=O)n(-c3ccccc3)c(=O)n21 (stereo unspecified), the inhibition falls from 90.5% to 84.2%.

Compared with CN1CCC2(CC1)N=C(c1ccc(F)cc1)C(=S)N2C(=O)c1ccc(C(C)(C)C)cc1, O=C(O)c1ccc(N/N=C/c2ccc(OC(=O)c3cccc(Cl)c3)cc2)cc1 is lower in inhibition: 97.8% for the first, 97.2% for the second.
